Source: PubChem (several laboratories)
In the library only some 4% were active in any assay of this set; here they are far more common.
MazEF act = MazEF (E. coli) toxin RNase activation. activation, % at 20 µM. FAM/BHQ RNA-DNA oligo cleavage fluorescence, 5 h. AID 504720. 350,000 compounds, 0.32% hits. P0AE70; in the data active = activation above about 50%
Target sequence (P0AE70 whole entry, looked up): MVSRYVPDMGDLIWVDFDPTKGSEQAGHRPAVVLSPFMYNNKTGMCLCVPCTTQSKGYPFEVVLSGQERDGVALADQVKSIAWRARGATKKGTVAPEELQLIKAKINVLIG
DUSP3 inh = blocks human VHR1 dual specificity phosphatase; P51452; recombinant VHR phosphatase, pNPP absorbance; inhibition, % at 13.3 µM; 290,000 compounds, 0.52% hits; AID 1654; in the data active = inhibition above about 50%
Target sequence (P51452 whole entry, looked up): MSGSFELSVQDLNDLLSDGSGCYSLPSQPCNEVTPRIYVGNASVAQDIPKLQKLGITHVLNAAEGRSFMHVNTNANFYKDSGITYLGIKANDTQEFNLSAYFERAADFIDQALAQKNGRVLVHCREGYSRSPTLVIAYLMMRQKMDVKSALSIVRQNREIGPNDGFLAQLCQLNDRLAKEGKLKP
Anthrax LF inh2 = inhibitors of Bacillus anthracis lethal factor protease; P15917; multiplex microsphere protease cleavage assay, LF; inhibition, % at 10 µM; 360,000 compounds, 0.12% hits
BoNT-F LC inh = inhibitors of Botulinum neurotoxin F light chain protease | inhibition, % at 10 µM | Multiplex microsphere protease cleavage assay, flow cytometry | 360,000 compounds, 0.22% hits; in the data active = inhibition above about 35%, passing the limit was not always enough; inconclusive = no clear call, values can overlap the other calls
BoNT A protease = blocks Botulinum neurotoxin A light chain protease; multiplex microsphere protease substrate cleavage, flow cytometry; inhibition, % at 10 µM; 360,000 compounds, 0.17% hits
Bead autofluor = compound fluorescence in toxin protease inhibitor counterscreen | compound autofluorescence counterscreen, microsphere flow cytometry; stronger effect = higher value | fluorescence intensity (test concentration not listed) | 360,000 compounds, 3.1% hits; in the data active = fluorescence intensity above about 16000; inconclusive = no clear call, values can overlap the other calls
Each line names hits and unclear results; the compound was inactive in the other large screens. Rule as the data show it, unless noted: active = inhibition above about 30%; inconclusive = no clear call, values can overlap the other calls; inactive = below that.

CC(C(N)=O)N1C(=O)c2cccc3cccc1c23 (centres undefined)	Bead autofluor 23424
Cc1ccccc1NC(=O)Cc1nc(CSc2nnc(C3CCCCC3)n2N)cs1	Bead autofluor 22506
COc1ccc(NC(=O)CSc2nnc(-c3ccccc3C)n2N)cc1OC	BoNT A protease inconclusive, Bead autofluor 22260
CC(=O)Nc1ccc(CC(=O)O)cc1	none
COc1ccc(C)cc1CN1C(=O)c2ccccc2C1=O	DUSP3 inh 53.0
CN(C)c1nc(N(C)C)nc(N(C#N)CN2C(=O)c3ccccc3C2=O)n1	DUSP3 inh 52 (no result: MazEF act, Anthrax LF inh2, BoNT-F LC inh, BoNT A protease, Bead autofluor)
Cc1ccc(CN2C(=O)CCC2C(=O)N2CCN(c3ccc(F)cc3)CC2)cc1 (centres undefined)	none
CCOC(=O)CSc1nc2cc(C(=O)N3CCC(C(N)=O)CC3)ccc2c(=O)n1-c1ccccc1	Bead autofluor 21305
N#Cc1ccsc1NC(=O)COC(=O)CCS(=O)(=O)c1ccccc1	none (no result: DUSP3 inh)
CCc1cccc(NC(=O)CCc2nc3sc4c(c3c(=O)[nH]2)CCCC4)c1	none (no result: DUSP3 inh)
CCCCN1Cc2cc(C(=O)c3cc(OC)ccc3O)cnc2NC1=O	none
Nc1nnnn1-c1cccc([N+](=O)[O-])c1	none (no result: DUSP3 inh)
Cc1ccc(-n2nc3c(c2NC(=O)c2cccs2)CS(=O)(=O)C3)c(C)c1	none
COc1ccc(C2CC(c3cccs3)=NN2C(=O)CSc2nnnn2C)cc1OC (centres undefined)	none
O=C(CSc1nnc(CNc2ccc(Cl)cc2)o1)Nc1nc2ccccc2s1	BoNT A protease inconclusive, Bead autofluor 25121
CCc1cc(C(=O)N2CCCC(CCC(=O)N3CCN(c4ccccn4)CC3)C2)no1 (centres undefined)	none
CC(C)OC(=O)CSc1nnc(-c2ccccn2)n1-c1ccccc1	none
CCN(CC)c1ccc(C=Nc2ccc(N(C)C)cc2)c(O)c1	MazEF act 532
Cc1ccc2c(c1)CC1(CN2C)C(=O)NC(=O)N(c2ccc(C)c(C)c2)C1=O (centres undefined)	DUSP3 inh 50.5
CC1CCN(C(=O)c2cc3c(=O)n4ccccc4nc3s2)CC1	none
Cc1cc2cc(C#N)c(NCCNC(=S)NCCCN3CCOCC3)nc2cc1C	DUSP3 inh 60
Clc1ccccc1Cn1nnc2c(NCCN3CCOCC3)ncnc21	none
O=C(COc1ccc(F)cc1)Nc1nnc(-c2ccncc2)s1	Bead autofluor 18059
CCOc1ccccc1NC(=S)NCc1ccco1	Bead autofluor 22578
O=C(COc1ccccc1)NCC1CCCO1 (centres undefined)	none
CC(=O)C1=C(O)C(=O)N(Cc2cccnc2)C1c1ccc(C(C)C)cc1 (centres undefined)	none
CC(=O)c1sc(NC(=O)C2CCCN2S(=O)(=O)c2ccccc2F)nc1C (centres undefined)	none (no result: DUSP3 inh)
CCOC(=O)c1c(C)[nH]c(C)c1C(=O)COC(=O)c1cccc(S(=O)(=O)N(CC)CC)c1	none
COCc1nnc(NC(=O)c2ccccc2Oc2ccccc2)s1	none
CC(C)NC(=O)N(C)C[C@@H]1Oc2cc(C#Cc3ccccn3)ccc2S(=O)(=O)N([C@@H](C)CO)C[C@H]1C	none (no result: DUSP3 inh)
NC(=S)n1[nH]c(-c2ccc([N+](=O)[O-])cc2)c(N=Nc2ccccc2[N+](=O)[O-])c1=O	none
NC(=O)CSc1nnc([C@@H](N)Cc2c[nH]c3ccccc23)o1	none
C=CCOc1nc2c(c(=O)n(C)c(=O)n2C)n1Cc1ccc(Cl)cc1	DUSP3 inh 55
COc1ccc(CN2CCOCC2)cc1Br	BoNT A protease inconclusive, Bead autofluor 23516
O=C(NCCCn1ccnc1)c1c(F)cccc1F	none
O=c1[nH]c(C2CCN(S(=O)(=O)c3ccc4c(c3)OCCO4)CC2)nc2c1nnn2Cc1ccccc1	DUSP3 inh 53
O=C(CS(=O)(=O)Cc1ccccc1)Nc1nc2ccccc2s1	Anthrax LF inh2 inconclusive, Bead autofluor inconclusive
CC(C)Cn1c(SCc2nc3ccccc3c(=O)[nH]2)nc2ccccc2c1=O	Bead autofluor 19467
COc1ccccc1N1CCN(c2cc(=O)n(-c3ccc(Br)cc3)c(=O)[nH]2)CC1	Bead autofluor 21225
Cc1[nH]c2ccccc2c1/C=N/NC(=O)c1cccc(S(=O)(=O)Nc2ccccc2Cl)c1	BoNT A protease 35
CCn1c(=O)c2cc(C(=O)N(C)CC(OC)OC)sc2c2ccccc21	Anthrax LF inh2 38 (no result: DUSP3 inh)
C[C@H](NC(=O)Nc1cccc(C(F)(F)F)c1)C(=O)O	BoNT A protease inconclusive, Bead autofluor 21298
COC(=O)C1C(=O)CC(C)(O)C(C(=O)OC)C1c1ccccc1F (centres undefined)	none
CCN1C(=O)/C(=C\N2CCN(C)CC2)SC1=S	none
COc1ccc(-c2[nH]ncc2CN2CCCN(C(=O)c3ccco3)CC2)cc1F	none
CN1C(=S)SC(N(O)C(=O)NC2CCCCC2)C1(C)C (centres undefined)	BoNT A protease inconclusive, Bead autofluor 21404
Cn1c(SCC(=O)Nc2ccccc2F)nnc1-c1ccc(S(=O)(=O)N2CCOCC2)cc1	none
Cn1c(N)c(C(=O)COC(=O)C2CCN(S(=O)(=O)c3cccs3)CC2)c(=O)n(C)c1=O	none
O=c1[nH]c(Nc2ccc(F)cc2)cc2ccccc12	BoNT A protease inconclusive, Bead autofluor 23479
CCOC(=O)C(NC(=O)CC(C)C)(Nc1cc(C)on1)C(F)(F)F (centres undefined)	Bead autofluor 22923
CN(C)/C=N/c1c(C#N)cnn1-c1ncnc2sc(-c3ccccc3)cc12	none
COCCCn1c(Cc2ccccc2)nnc1SCC(=O)N1CCCCC1	Bead autofluor 22748
O=C(CCSCCc1ccccn1)Nc1ccc(Cl)cn1	BoNT A protease inconclusive, Bead autofluor 20129
O=C(Nc1ccc(/C=C/c2nc3ccccc3o2)cc1)c1cccc(C(F)(F)F)c1	none
O=S(=O)(Nc1nc2ccccc2nc1NCCN1CCOCC1)c1cccc(Cl)c1	none
COCCCNC(=O)c1cc2cc(Br)ccc2oc1=O	none
N#CCN1CCN(c2ccc(C(F)(F)F)cc2)CC1	none
CCCc1nnc(NC(=O)Cn2c(=O)oc3cc(Br)ccc32)s1	Bead autofluor 21386
Cc1ccc(S(=O)(=O)N2CCCC2)cc1C(=O)NCc1ccccn1	none
CC1CCCCC1NC(=O)CCn1c(=O)oc2ccccc21 (centres undefined)	none
CCOC(=O)c1c(/N=C/N(C)C)sc(C)c1C	none
Cc1ccc(C(=O)OCC(=O)Nc2c(C)n(C)n(-c3ccccc3)c2=O)cc1[N+](=O)[O-]	MazEF act 50.0
Cn1c(=O)oc2cc(S(=O)(=O)N3CCC4(CC3)OCCO4)ccc21	Bead autofluor 22987
CCn1c(SCC(=O)N2CCN(c3ccccc3)CC2)nnc1-c1cc2cc(Cl)ccc2o1	BoNT A protease inconclusive, Bead autofluor 22674
Cc1ccc(C)c(N2CCN(C(=O)c3ccc(Cn4c(=O)[nH]c5ccccc5c4=O)cc3)CC2)c1	DUSP3 inh 51.2
COc1ccc(NC(=O)c2cc(Cl)ccc2NC(=O)c2ccco2)c(OC)c1	none
COc1ccc(OC)c(NC(=O)CN2C(=O)COc3ccc(C)cc32)c1	none
CC(C)CCOc1ccc(/C=C2\CCn3c2nc2cc(C(=O)O)ccc2c3=O)cc1	DUSP3 inh 56.3
COc1ccc(NC(=O)CN(C)C(=O)c2ccccc2OC)cc1	DUSP3 inh 51.3
CN(C)S(=O)(=O)c1cccc(C(=O)NC2CCCc3ccccc32)c1 (centres undefined)	none
